From PubChem BioAssay
Active and inactive are the calls of the source.

Key:
[1] = binders of probe aFSTL3 on microarray, primary screen, stem cell growth factor project, biochemical, small-molecule microarray, fluorescence 635/667 (AID 1064); details: higher = more signal;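 further: measures binding of the biotinylated anti-FSTL3 antibody to printed compounds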
[2] = binders from COS7 lysate, DM2A8 probe, primary screen, torsin A project, cell lysate, small-molecule microarray, fluorescence 635/667 (AID 1065); details: higher = more signal, COS7 lysate expressing mutant human TOR1A
[3] = binders of probe aFGF2 on microarray, primary screen, stem cell growth factor project, biochemical, small-molecule microarray, fluorescence 635/667 (AID 1067); details: higher = more signal;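 further: measures binding of biotinylated aFGF2 protein to printed compounds on slides; z-score merges feature fluorescence and signal-to-noise across triplicate slides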
[4] = binders of probe aFGF10 on microarray, primary screen, stem cell growth factor project, biochemical, small-molecule microarray, fluorescence 635/667 (AID 1071); details: higher = more signal;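 further: score merges 667 nm spot intensity and signal to noise from triplicate slides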
[5] = biological target: Neurogenic locus notch homolog protein 2 (Homo sapiens) (UniProt Q04721); assay: Notch2 binders on small-molecule microarrays, primary screen, biochemical, small-molecule microarray, 635 nm fluorescence, stem cell growth factors (AID 1073); details: Notch2 binding, higher = more signal
[6] = biological target: Pro-neuregulin-1, membrane-bound isoform (Homo sapiens) (UniProt Q02297); assay: NRG1 binders on small-molecule microarrays, primary screen, psychiatric disease protein project, biochemical, small-molecule microarray, fluorescence 635/667 (AID 1075); details: NRG1 binding, 635 nm fluorescence, higher = more signal;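 further: score combines 667 nm spot fluorescence with signal to noise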
[7] = test system: Neuregulin-1 EGF-like domain; assay: binders of neuregulin-1 EGF-like domain, primary screen, biochemical, small-molecule microarray, 635 nm fluorescence (AID 1081); details: small-molecule microarray binding, higher = more signal;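 further: binding of the protein to compounds printed on small-molecule microarray slides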
[8] = FRG1 promoter luciferase signal modulators, primary screen, FRG1 inhibition for FSHD, cell-based, C2C12 myotubes, firefly/Renilla luciferase, luminescence (AID 1084); details: higher = more signal, called active from +8 up or from −8 down
[9] = binders of probe aFST on microarray, primary screen, stem cell growth factor project, biochemical, small-molecule microarray, fluorescence 635/667 (AID 1086); details: higher = more signal;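 further: score merges 667 nm fluorescence with signal-to-noise of each printed compound spot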
[10] = binders of probe aHhip on microarray, primary screen, stem cell growth factor project, biochemical, small-molecule microarray, fluorescence 635/667 (AID 1087); details: higher = more signal;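 further: score merges spot fluorescence at 667nm with spot signal to noise ratio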
[11] = test system: PRMT1 (protein arginine N-methyltransferase 1); assay: PRMT1 binders on small-molecule microarrays, primary screen, biochemical, small-molecule microarray, 635 nm fluorescence (AID 1088); details: small-molecule microarray binding, higher = more signal;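 further: binding of Prmt1 protein to compounds spotted on small-molecule microarray slides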
[12] = yeast growth modulation, basal conditions, primary screen, YJM789 clinical isolate, OD600, 24 h (AID 1089);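 further: growth of clinical yeast isolate S. cerevisiae YJM 789 seeded 1000 cells per well; test concentration not given here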; details: S. cerevisiae YJM789 growth, higher = more signal, called active from +8 up or from −8 down
[13] = fission yeast growth modulation, primary screen, strain 972, OD600, 24 h, no modulator (AID 1090);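 further: basal condition with compound alone and no growth modifier present; test concentration not given here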; details: S. pombe 972 growth, higher = more signal, called active from +8 up or from −8 down
[14] = S. cerevisiae growth modulation with rapamycin, primary screen, strain BY4716, OD600, 96 h (AID 1091); details: higher = more signal, called active from +8 up or from −8 down; further: test concentration not given here
[15] = biological target: Torsin-1A-interacting protein 2 (Homo sapiens) (UniProt Q8NFQ8); assay: LULL1 binders on small-molecule microarray, primary screen, cell lysate, human LULL1 lysate, 635/667 nm fluorescence (AID 1092); details: hLULL1 lysate binding, 635 nm fluorescence, higher = more signal;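 further: probe is lysate of COS7 cells overexpressing human LULL1; score merges per-feature 667 nm fluorescence with signal-to-noise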
[16] = E. coli growth modulation, two-sided OD650, primary screen, E. coli filamentation project, strain DRC41, 24 h (AID 1093); details: OD650, 24 h, higher = more signal, called active from +8 up or from −8 down;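 further: MC1000 strain lacking acrAB efflux and sulA so SOS filamentation is blocked; test concentration not given here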
[17] = small-molecule microarray binders of probe aLefty2, primary screen, biochemical, biotinylated probe, 635/667 nm fluorescence (AID 1094); details: higher = more signal;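 further: score merges spot fluorescence near 667 nm with spot signal-to-noise ratio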
[18] = test system: Noggin (protein binding on small-molecule microarray); assay: Noggin binders on small-molecule microarray, primary screen, biochemical, 635/667 nm fluorescence (AID 1095); details: 635 nm fluorescence, higher = more signal;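 further: score merges 667 nm feature fluorescence with signal to noise over triplicate slides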
[19] = biological target: Neurogenic locus notch homolog protein 3 (Homo sapiens) (UniProt Q9UM47); assay: NOTCH3 binders on small-molecule microarray, primary screen, biochemical, 635/667 nm fluorescence (AID 1096); details: NOTCH3 binding, 635 nm fluorescence, higher = more signal
[20] = small-molecule microarray binders of probe aEGFR, primary screen, biochemical, biotinylated probe, 635/667 nm fluorescence (AID 1097); details: higher = more signal;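 further: probe is a biotinylated anti-EGFR antibody binding compounds printed on slides; score combines fluorescence near 667 nm and signal to noise of each spot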

Neurogenic locus notch homolog protein 3 (Homo sapiens), sequence (Q9UM47 whole entry, looked up): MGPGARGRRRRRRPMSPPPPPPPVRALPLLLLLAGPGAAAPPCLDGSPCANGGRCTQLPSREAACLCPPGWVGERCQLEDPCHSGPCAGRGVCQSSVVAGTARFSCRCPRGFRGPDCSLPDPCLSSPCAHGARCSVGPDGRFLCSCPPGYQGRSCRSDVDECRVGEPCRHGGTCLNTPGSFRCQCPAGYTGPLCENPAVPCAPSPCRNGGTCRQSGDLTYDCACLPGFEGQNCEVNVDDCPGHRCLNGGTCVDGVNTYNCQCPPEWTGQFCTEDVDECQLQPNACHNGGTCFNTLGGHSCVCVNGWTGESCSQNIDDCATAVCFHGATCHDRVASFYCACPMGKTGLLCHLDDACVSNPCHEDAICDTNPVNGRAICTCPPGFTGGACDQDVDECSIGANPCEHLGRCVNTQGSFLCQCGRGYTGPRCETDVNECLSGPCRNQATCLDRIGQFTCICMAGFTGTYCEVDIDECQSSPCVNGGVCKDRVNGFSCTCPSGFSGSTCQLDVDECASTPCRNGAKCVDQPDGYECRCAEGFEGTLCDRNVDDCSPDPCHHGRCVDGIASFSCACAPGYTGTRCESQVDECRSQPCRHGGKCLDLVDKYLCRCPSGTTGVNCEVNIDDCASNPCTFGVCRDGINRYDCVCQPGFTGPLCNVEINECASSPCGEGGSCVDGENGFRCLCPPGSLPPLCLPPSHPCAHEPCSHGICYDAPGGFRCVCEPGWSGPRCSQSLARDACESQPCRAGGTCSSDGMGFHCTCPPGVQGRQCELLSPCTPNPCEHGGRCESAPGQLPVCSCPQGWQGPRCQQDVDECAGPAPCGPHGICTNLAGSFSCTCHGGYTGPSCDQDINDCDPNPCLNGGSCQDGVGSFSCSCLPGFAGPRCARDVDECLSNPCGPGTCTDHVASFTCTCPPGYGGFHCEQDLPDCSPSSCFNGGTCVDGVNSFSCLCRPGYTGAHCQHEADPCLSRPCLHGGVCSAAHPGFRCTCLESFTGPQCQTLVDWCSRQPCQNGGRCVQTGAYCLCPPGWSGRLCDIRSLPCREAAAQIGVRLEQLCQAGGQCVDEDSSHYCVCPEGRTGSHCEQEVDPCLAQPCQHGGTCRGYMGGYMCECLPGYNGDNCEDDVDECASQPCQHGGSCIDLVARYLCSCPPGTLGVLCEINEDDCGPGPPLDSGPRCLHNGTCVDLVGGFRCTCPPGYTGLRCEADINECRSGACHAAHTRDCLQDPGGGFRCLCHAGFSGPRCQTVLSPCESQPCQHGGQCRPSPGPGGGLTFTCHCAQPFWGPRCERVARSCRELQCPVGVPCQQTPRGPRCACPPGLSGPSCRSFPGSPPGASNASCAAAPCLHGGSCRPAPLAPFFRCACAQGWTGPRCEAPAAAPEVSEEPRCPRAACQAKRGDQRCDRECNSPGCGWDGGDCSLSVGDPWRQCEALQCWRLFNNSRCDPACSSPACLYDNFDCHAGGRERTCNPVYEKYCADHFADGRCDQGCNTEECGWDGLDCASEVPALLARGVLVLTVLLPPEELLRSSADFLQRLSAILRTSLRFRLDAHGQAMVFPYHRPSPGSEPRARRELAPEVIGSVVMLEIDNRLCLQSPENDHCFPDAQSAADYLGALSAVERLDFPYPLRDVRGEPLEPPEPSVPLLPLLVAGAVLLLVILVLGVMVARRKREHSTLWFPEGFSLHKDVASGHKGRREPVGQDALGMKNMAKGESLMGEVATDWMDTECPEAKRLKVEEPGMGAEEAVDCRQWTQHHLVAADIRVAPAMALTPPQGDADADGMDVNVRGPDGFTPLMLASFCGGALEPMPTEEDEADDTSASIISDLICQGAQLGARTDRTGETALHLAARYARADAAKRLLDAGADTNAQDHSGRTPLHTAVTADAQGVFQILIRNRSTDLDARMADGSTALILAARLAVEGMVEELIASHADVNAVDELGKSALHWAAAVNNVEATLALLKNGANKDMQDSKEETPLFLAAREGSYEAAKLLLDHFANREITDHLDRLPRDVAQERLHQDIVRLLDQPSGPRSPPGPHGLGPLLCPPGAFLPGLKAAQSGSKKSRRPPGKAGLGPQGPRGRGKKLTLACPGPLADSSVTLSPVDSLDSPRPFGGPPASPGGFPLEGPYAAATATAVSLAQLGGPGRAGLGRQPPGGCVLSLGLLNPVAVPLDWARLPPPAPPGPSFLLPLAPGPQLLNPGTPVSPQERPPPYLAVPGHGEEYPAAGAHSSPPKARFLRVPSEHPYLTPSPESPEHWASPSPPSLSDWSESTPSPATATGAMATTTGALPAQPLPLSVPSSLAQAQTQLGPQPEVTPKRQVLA
Pro-neuregulin-1, membrane-bound isoform (Homo sapiens), sequence (Q02297 whole entry, looked up, the tested form may be a part, canonical isoform): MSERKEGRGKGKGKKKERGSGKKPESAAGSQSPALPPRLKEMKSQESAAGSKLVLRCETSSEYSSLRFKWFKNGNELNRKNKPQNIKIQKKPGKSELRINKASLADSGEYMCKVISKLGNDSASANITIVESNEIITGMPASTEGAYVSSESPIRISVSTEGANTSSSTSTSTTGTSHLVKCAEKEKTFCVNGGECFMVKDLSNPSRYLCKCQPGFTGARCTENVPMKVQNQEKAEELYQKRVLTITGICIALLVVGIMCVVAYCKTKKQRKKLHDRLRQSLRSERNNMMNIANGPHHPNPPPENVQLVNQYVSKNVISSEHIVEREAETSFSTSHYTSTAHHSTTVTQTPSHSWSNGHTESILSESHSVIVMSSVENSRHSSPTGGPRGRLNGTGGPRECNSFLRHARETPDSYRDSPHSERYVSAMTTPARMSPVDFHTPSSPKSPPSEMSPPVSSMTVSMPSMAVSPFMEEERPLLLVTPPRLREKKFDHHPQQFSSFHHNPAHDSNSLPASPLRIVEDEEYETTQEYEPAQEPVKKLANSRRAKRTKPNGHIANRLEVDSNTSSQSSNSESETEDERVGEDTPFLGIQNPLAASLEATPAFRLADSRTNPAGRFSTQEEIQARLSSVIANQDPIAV
Torsin-1A-interacting protein 2 (Homo sapiens), sequence (Q8NFQ8 whole entry, looked up): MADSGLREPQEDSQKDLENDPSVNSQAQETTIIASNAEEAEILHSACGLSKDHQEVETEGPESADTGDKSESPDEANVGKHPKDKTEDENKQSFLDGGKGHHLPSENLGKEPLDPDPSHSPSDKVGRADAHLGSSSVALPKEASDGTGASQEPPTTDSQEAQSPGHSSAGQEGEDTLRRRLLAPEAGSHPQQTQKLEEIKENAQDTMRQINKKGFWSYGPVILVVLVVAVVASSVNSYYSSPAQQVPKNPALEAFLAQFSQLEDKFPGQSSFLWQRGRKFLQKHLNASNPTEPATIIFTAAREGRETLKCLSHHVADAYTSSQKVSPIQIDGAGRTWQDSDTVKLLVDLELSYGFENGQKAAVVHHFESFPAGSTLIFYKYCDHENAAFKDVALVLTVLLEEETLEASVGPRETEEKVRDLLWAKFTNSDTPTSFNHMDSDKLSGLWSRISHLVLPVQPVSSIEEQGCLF

Row | SMILES | composite z-score [1] | composite z-score [2] | composite z-score [3] | composite z-score [4] | composite z-score [5] | composite z-score [6] | composite z-score [7] | z-score [8] | composite z-score [9] | composite z-score [10] | composite z-score [11] | z-score [12] | z-score [13] | z-score [14] | composite z-score [15] | z-score [16] | composite z-score [17] | composite z-score [18] | composite z-score [19] | composite z-score [20]
1 | C=CCNC(=O)[C@H]1[C@@H]2C(=O)O[C@@H](c3ccccc3)[C@@H](c3ccccc3)N2[C@@H](c2ccc(OCCO)cc2)[C@]12C(=O)N(C(=O)OCCOC)c1ccc(C#CCNC(N)=O)cc12 | 0.141 | 0.275 | -0.399 | 0.474 | 1.41 | 0.491 | 0.778 | -0.988 (inactive) | 0.942 | -0.246 | 1.55 | 1.91 (inactive) | 0.996 (inactive) | 4.55 (inactive) | 1.97 | -0.121 (inactive) | 0.247 | 1.84 | 1.11 | 0.0173
2 | CN1C(=O)C2CC=C(C3=CCO[C@@H]3[C@H]3CCCN3S(=O)(=O)c3ccccc3[N+](=O)[O-])CC2C1=O (stereo not given in full) | 0.895 | -0.216 | -0.166 | 0.114 | -0.456 | 0.789 | -0.132 | -0.869 (inactive) | 0.0699 | 0.0373 | 0.0659 | -0.0649 (inactive) | -0.706 (inactive) | -0.0153 (inactive) | 0.283 | -0.66 (inactive) | -0.203 | -0.194 | 0.01 | -0.171
3 | O=C1c2ccccc2[C@@]2(Cc3ccccc3N(CC(F)(F)F)C2=O)[C@H](c2ccc(CO)cc2)N1Cc1ccccc1 | 0.386 | 0.0025 | -0.124 | 0.316 | -0.661 | 0.0876 | -0.533 | 0.605 (inactive) | -0.0539 | -0.129 | 0.349 | 0.633 (inactive) | -0.269 (inactive) | -1.49 (inactive) | -0.117 | -1.91 (inactive) | -0.147 | 0.666 | -0.242 | -0.177
4 | COc1ccc(NN2C(C(O)c3ccc(F)cc3)C=CC3C(=O)N(C4CCCCC4)C(=O)C32)cc1 (stereo not given) | 0.443 | 0.0876 | 0.133 | 0.686 | 1.59 | 1.52 | 1.22 | 1.78 (inactive) | 0.688 | -0.0618 | 1.56 | 0.0646 (inactive) | 1.09 (inactive) | 0.91 (inactive) | 3.24 | -0.637 (inactive) | 0.12 | 0.169 | 1.07 | 0.0903
5 | Cc1c(NC(=O)/C(C#N)=C/C=C/c2ccc([N+](=O)[O-])cc2)c(=O)n(-c2ccccc2)n1C | -0.309 | 0.129 | -0.0718 | 0.906 | 1.63 | 1.65 | 1.25 | 3.34 (inactive) | 0.854 | -0.0867 | 1.49 | 0.437 (inactive) | -0.914 (inactive) | 0.0795 (inactive) | 3.17 | -1.46 (inactive) | -0.022 | 0.305 | 1.04 | 0.0506
6 | O=C1C2C=CC(C(O)c3ccccn3)N(Nc3ccc([N+](=O)[O-])cc3)C2C(=O)N1c1ccccc1 (stereo not given) | 0.0747 | 0.369 | 0.0447 | 0.794 | 1.33 | 1.82 | 1.31 | 0.678 (inactive) | 0.512 | -0.0645 | 0.379 | -0.931 (inactive) | 0.587 (inactive) | -0.622 (inactive) | 1.12 | -1.36 (inactive) | -0.248 | -0.493 | 0.772 | -0.047
7 | CN(C)CCCCNC(=O)[C@H]1C[C@H]2C(=O)N[C@@H](CCCCN(C)C)C(=O)N2[C@H]1c1ccc(O)cc1 | -0.162 | 0.857 | -0.215 | 0.301 | -0.0742 | -0.121 | 0.763 | -0.354 (inactive) | -0.349 | -0.16 | 1.39 | -2.61 (inactive) | -0.403 (inactive) | -1.41 (inactive) | -0.237 | 1.55 (inactive) | -0.192 | 0.774 | 0.343 | -0.176
8 | C=C1C(=O)C=C2CN(C(=O)c3ccccc3)[C@@](Cc3ccc(F)cc3)(C(=O)OC)[C@@H]12 | 0.891 | -0.595 | 0.25 | 1.12 | 1.71 | 1.89 | 1.09 | 4.89 (inactive) | 1.87 | -0.129 | 0.356 | -23.7 (active) | -15.9 (active) | -2.6 (inactive) | 3.47 | -0.57 (inactive) | 0.513 | 0.0319 | 1.05 | 0.0071
9 | C=CCNC(=O)[C@@H]1[C@H]2C(=O)O[C@H](c3ccccc3)[C@H](c3ccccc3)N2[C@H](c2ccc(OCCO)cc2)[C@@]12C(=O)Nc1ccc(C#CC3=CCCCC3)cc12 | -0.607 | 0.308 | -0.0442 | 0.924 | 1.02 | 1.28 | 1.29 | -0.138 (inactive) | 0.597 | -0.186 | 1.54 | 1.78 (inactive) | 1.18 (inactive) | 3.36 (inactive) | 2.94 | -0.639 (inactive) | -0.168 | 0.918 | 1.14 | 0.0526
10 | C=CCNC(=O)[C@H]1[C@@H]2C(=O)O[C@@H](c3ccccc3)[C@@H](c3ccccc3)N2[C@@H](c2ccc(O)cc2)[C@]12C(=O)Nc1ccccc12 | 0.318 | 0.111 | -0.0628 | -0.519 | -1.15 | 0.992 | 1.09 | -2.15 (inactive) | -0.228 | 0.0749 | 1.05 | 1.14 (inactive) | 0.118 (inactive) | 1.37 (inactive) | 2.75 | 1.68 (inactive) | -0.193 | -0.0122 | -0.537 | -0.177
